Screens deposited in PubChem BioAssay by Broad Institute.
DUX4 txn inh: inhibitors of DUX4-driven ZSCAN4 reporter expression, primary screen, 293T cells, Gaussia and Italica luciferase; 293T-iDUX4 ZSCAN4-Gaussia luciferase reporter, 24 h; stronger effect = lower value; 0.8% of 37,000 active; activity change, negative = inhibition, % (concentration not given with the values); AID 1224904, 2016;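 active = mean inhibition of at least 10% in the main channel, exceeding the control channel by a set limit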;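 also: 0% = median of neutral control wells and -100% = median of positive control wells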
* marks the source's active call; other numbers are inactive results; ! = not confirmed by another sample. Shown is part of a subset that was picked to be rich in hits.

SMILES | DUX4 txn inh
CCCNC(=O)N1CC2(C1)CN(Cc1ccccc1)[C@H](CO)c1[nH]c3cc(OC)ccc3c12 | -8
CCCC#Cc1ccc([C@H]2[C@@H](CO)N(C(C)=O)[C@@H]2CNC(=O)C2CC2)cc1 | -5
Cc1ccccc1S(=O)(=O)N1[C@H](CO)[C@@H](c2ccc(-c3ccc(F)cc3)cc2)[C@@H]1C#N | -4
COc1cc(CN2CC3(CN(C(C)=O)C3)c3c([nH]c4cc(OC)ccc34)[C@@H]2CO)cc(OC)c1 | 1
C[C@@H]1CN([C@@H](C)CO)C(=O)c2c(c3ccccc3n2C)-c2ccccc2CO[C@@H]1CN(C)Cc1ccc(-c2ccccc2)cc1 | 13
C[C@@H]1CN([C@H](C)CO)C(=O)Cc2cc(NS(C)(=O)=O)ccc2O[C@@H]1CN(C)C(=O)Nc1ccccc1 | -3
CN(C)C(=O)c1cccc(-c2ccc(C3[C@@H]4CN(Cc5cncnc5)C[C@H]3N4)cc2)c1 (some centres undefined) | 14
CN(C)CC(=O)Nc1ccc2c(c1)[C@@H]1C[C@H](CC(=O)NCc3cc(F)ccc3F)O[C@H](CO)[C@@H]1O2 | 0
C[C@@H]1CN([C@H](C)CO)C(=O)c2c(c3ccccc3n2C)-c2ccccc2CO[C@H]1CN(C)Cc1cccc2c1OCCCO2 | -32*
CS(=O)(=O)Nc1ccc2c(c1)[C@H]1C[C@@H](CC(=O)NCc3ccc(Cl)cc3)O[C@@H](CO)[C@H]1O2 | 7
O=S(=O)(c1ccc(-c2ccccc2)cc1)N1[C@@H]2CNC[C@H]1C2c1ccc(-c2ccccc2)cc1 (some centres undefined) | 9
C[C@@H]1CN([C@H](C)CO)S(=O)(=O)c2ccc(Br)cc2O[C@@H]1CN(C)C(=O)C1CC1 | 2
COCC(=O)N1[C@H](CO)[C@@H](c2ccccc2)C12CN(C(=O)NC1CCCC1)C2 | 16
CCCNC(=O)C[C@H]1CC[C@@H]2[C@H](COc3ccc(NC(=O)Cc4cccs4)cc3C(=O)N2C)O1 | -4
COc1ccc(C#Cc2cccc(-c3nc(C(=O)Nc4ccc(-c5ccccc5)cc4)cc4c3[C@@H](CCO)N(S(=O)C(C)(C)C)C4)c2)cc1OC (some centres undefined) | -3
COc1ccc2c3c(n(C)c2c1)[C@@H](CO)N(CC1CC1)CC31CN(C(=O)c2ccccc2)C1 | -32*
COc1ccc2c3c([nH]c2c1)[C@H](CO)N(C(=O)Nc1ccc(F)cc1)CC31CN(S(C)(=O)=O)C1 | 7
Cc1ccccc1-c1ccc([C@@H]2[C@H]3CN(C(=O)Nc4cccc(F)c4)CCCCN3[C@H]2CO)cc1 | -43*
CCCNC(=O)Nc1ccc2c(c1)C(=O)N(C)C[C@@H](OC)[C@H](C)CN(Cc1cccnc1)[C@@H](C)CO2 | -3
COc1ccccc1NC(=O)N1C[C@H](O)COC[C@@H]2O[C@H](CC(=O)NCCc3ccccc3)CC[C@H]21 | 1
CCCNC(=O)N1CC2(C1)CN(Cc1ccc(F)cc1)[C@H](CO)c1[nH]c3cc(OC)ccc3c12 | -8
C[C@@H]1CN([C@H](C)CO)C(=O)c2c(c3ccccc3n2C)-c2ccccc2CO[C@@H]1CN(C)Cc1cccc(C(=O)O)c1 | 16
COc1ccc2c3c([nH]c2c1)[C@H](CO)N(C(=O)Nc1ccc(F)cc1)CC31CN(CC2CC2)C1 | 2
C[C@H](CO)N1C[C@H](C)[C@@H](CN(C)Cc2cccc(C(F)(F)F)c2)OCc2ccccc2-c2c(n(C)c3ccccc23)C1=O | -54*
O=C(C[C@@H]1C[C@H]2c3cc(NC(=O)Nc4ccccc4F)ccc3O[C@H]2[C@H](CO)O1)NCc1cc(F)ccc1F | -52*
SMILES | DUX4 txn inh
COc1ccc2c3c([nH]c2c1)[C@H](CO)N(Cc1ccncc1)CC31CN(C(=O)Cc2ccncc2)C1 | 12
COc1cccc(CN2C[C@@H]3N[C@H](C2)C3c2ccc(-c3ccccc3C)cc2)c1 (some centres undefined) | -35*!
CO[C@H](CN(C)S(=O)(=O)c1ccc(Cl)cc1)[C@@H](C)CN(C(=O)Nc1ccccc1F)[C@@H](C)CO | 2
CN(C)C(=O)c1ccc(-c2ccc(C3[C@@H]4CN(C(=O)Nc5ccc(Cl)cc5)C[C@H]3N4)cc2)cc1 (some centres undefined) | 16
O=C(Cc1ccccc1)N1CC[C@H]2[C@H](CO)Nc3ccc(C#Cc4ccccc4)cc3[C@H]21 | 9
Cn1cnc(S(=O)(=O)N2CCCCN3[C@H](C2)[C@H](c2ccc(-c4cccc(F)c4)cc2)[C@@H]3CO)c1 | 9
Fc1ccccc1CN1[C@@H]2CNC[C@H]1C2c1ccc(-c2ccncc2)cc1 (some centres undefined) | 9
CO[C@H]1CN(C)C(=O)c2cc(NS(=O)(=O)c3ccccc3F)ccc2OC[C@H](C)NC[C@H]1C | 4
C/C=C/c1ccc([C@@H]2[C@H](CO)N(CC3CC3)C23CN(S(=O)(=O)CC)C3)cc1 | 3
COc1ccc(C#Cc2ccc([C@H]3[C@@H](CO)N4CCCCN(Cc5ccncc5)C[C@H]34)cc2)cc1 | -32*
CN(C)C(=O)c1cccc(-c2ccc([C@@H]3[C@@H](CO)N4CCCCN(C(=O)C5CCC5)C[C@H]34)cc2)c1 | 29
CCC(=O)N1[C@H](CO)[C@H](c2ccccc2)C12CN(Cc1nccs1)C2 | -1
CCS(=O)(=O)N1CCCCN2[C@H](C1)[C@@H](c1ccc(-c3ccccc3C)cc1)[C@@H]2CO | 9
O=S(=O)(N[C@@H]1CC[C@H](CCn2cc(Cc3ccccc3)nn2)O[C@H]1CO)c1ccccc1F | -1
C[C@@H]1CN([C@@H](C)CO)C(=O)CCCn2nncc2CO[C@H]1CN(C)Cc1ccccc1O | -2
O=C(C1CCC1)N1CC2(C1)[C@H](c1ccccc1)[C@@H](CO)N2Cc1cncnc1 | 13
CO[C@@H]1CN(C)C(=O)c2ccc(NC(=O)NC(C)C)cc2OC[C@@H](C)N(C(=O)NC(C)C)C[C@@H]1C | 2
CCCN1C[C@H](C)[C@@H](OC)CN(C)C(=O)c2cc(NC(=O)c3cccc(OC)c3)ccc2OC[C@H]1C | 1
COc1ccc(NC(=O)N2CCCCN3[C@H](CO)[C@@H](c4ccc(C#CCC(C)C)cc4)[C@@H]3C2)cc1 | -17*
COc1ccc(C#Cc2ccc([C@H]3[C@H]4CN(Cc5ccncc5)CCCCN4[C@H]3CO)cc2)cc1 | -55*
OC[C@H]1[C@H](c2ccc(-c3ccccc3F)cc2)[C@@H]2CN(Cc3ccncc3)CCCCN12 | 2
CCS(=O)(=O)Nc1ccc2c(c1)C(=O)N(C)[C@@H]1CC[C@@H](CC(=O)OC)O[C@@H]1CO2 | -2
COc1ccc(CN2CC3(CN(C(=O)c4ccccc4)C3)c3c([nH]c4cc(OC)ccc34)[C@@H]2CO)cc1 | -51*
CCCN(C)C[C@H]1OCCCC[C@H](C)Oc2ccc(N(C)C)cc2C(=O)N([C@H](C)CO)C[C@H]1C | 4
C[C@H](CO)N1C[C@H](C)[C@@H](CN(C)Cc2ccc(C(=O)O)cc2)OCc2cnnn2CCCC1=O | 7
COc1ccc(C#Cc2ccc3c(c2)[C@H]2[C@H](CCN2C(=O)c2cccc(F)c2)[C@@H](CO)N3)cc1 | 11
COc1ccc(C#Cc2ccc([C@@H]3[C@@H](CO)N4CCCCN(C)C[C@H]34)cc2)cc1 | -7
O=C(c1ccccc1F)N1C[C@@H]2[C@H](c3ccccc31)[C@H](CO)N2C(=O)c1ccc(F)cc1 | -2
